Screening data: PubChem BioAssay, National Center for Advancing Translational Sciences (NCATS)
Shown are actives, neighbours in structure and some others; about 7.5% of the full set was active somewhere.
KinaseGlo FLuc: blocks Kinase-Glo luciferase, a counter-screen artifact | AID 1379 | Q27757 | Potency, µM (highest dose often 38.3 µM), for the others: top-dose activity change, negative = inhibition, actives largely listed as inhibitors | Kinase-Glo luciferase, ATP luminescence, 8 min | actives 0.28% (n = 200,000); also: % is scaled to controls: 0 for no effect and ±100 for the full control effect; nearly all actives have a fitted effect of over 60% in size
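Luminescence was the read-out, taken after 8-minute incubation at ambient temperature. Luciferase turned over luciferin with 10 uM ATP in imidazole pH 7.2 buffer containing KCl, MgCl2, Tween 20 and BSA.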
ELG1 genotoxic: genotoxicity induction in ELG1-luciferase HEK293T cells; Potency, µM (doses to about 46 µM), inactives show top-dose activity change, positive = activation, actives largely listed as activators; actives 1.3% (n = 330,000); HEK293T ELG1-luciferase reporter, luminescence, 16 h; also: % of control where 0% means no effect; nearly all actives have a fitted effect of over 60% in size
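After overnight (16 hr) compound treatment at 37 °C, ELG1-luciferase HEK293T cells were lysed with ONE-Glo; luminescence quantified 30 min later at room temperature.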
Rab9 promoter act: Rab9 promoter activation; Huh7 Rab9 promoter-luciferase reporter, luminescence, 24 h; Potency, µM (titrated, usually from 9.22 µM), for the others: top-dose activation, negative = inhibition, usual class: activators; actives 2.8% (n = 320,000); also: % of control where 0% means no effect; nearly all actives have a fitted effect of over 60% in size
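Cell-based reporter: Huh7 stable for Rab9 promoter-driven luciferase, plated in reduced-serum medium with 10% FBS at 1500 cells/well, compound-treated 24 h at 37 °C, luminescence read after 10 min reagent.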
FLuc counter: inhibits or activates purified firefly luciferase, miR-21 counter-screen; purified FLuc, Km substrates, luminescence inhibition; Potency, µM (doses to about 57.5 µM), for the others: at the highest dose activity change, negative = inhibition, hits mostly inhibitors; AID 588342; actives 6.9% (n = 360,000);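 also: plate controls were vehicle for no effect and reference inhibitor for full effect; nearly all actives have a fitted effect of over 55% in size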
Target sequence (P08659 whole entry, looked up): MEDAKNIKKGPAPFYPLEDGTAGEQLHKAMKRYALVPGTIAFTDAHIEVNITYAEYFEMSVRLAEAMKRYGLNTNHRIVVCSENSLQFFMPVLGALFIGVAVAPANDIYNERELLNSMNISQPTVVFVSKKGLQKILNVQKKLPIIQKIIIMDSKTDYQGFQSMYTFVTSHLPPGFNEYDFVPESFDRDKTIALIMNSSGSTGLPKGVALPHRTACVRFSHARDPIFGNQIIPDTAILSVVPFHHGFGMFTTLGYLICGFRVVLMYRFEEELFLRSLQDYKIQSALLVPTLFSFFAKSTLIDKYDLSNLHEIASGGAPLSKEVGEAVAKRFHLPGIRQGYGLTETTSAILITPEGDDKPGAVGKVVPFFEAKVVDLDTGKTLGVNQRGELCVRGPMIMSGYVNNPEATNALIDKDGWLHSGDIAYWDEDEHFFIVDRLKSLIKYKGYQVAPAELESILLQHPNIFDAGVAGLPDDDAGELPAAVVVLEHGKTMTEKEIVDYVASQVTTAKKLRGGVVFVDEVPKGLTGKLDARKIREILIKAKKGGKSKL
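Biochemical qHTS of compounds, final roughly 60 µM downward over six points, against 10 nM purified firefly luciferase using Km concentrations of substrates (10 uM D-luciferin, 10 uM ATP) in Tris acetate pH 7.5 buffer; luminescence output.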
SMN2 splice up: SMN2 splice variant enhancement; actives 2.8% (n = 210,000); Potency, µM (top dose mostly 46.1 µM), for inactives: at the top dose activity change, positive = activation, actives largely listed as activators; AID 1458; HEK293 SMN2-luciferase splicing reporter, luminescence, 30-36 h; also: % of control where 0% means no effect; nearly all actives have a fitted effect of over 55% in size
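HEK293 cells carry an SMN2 […]–luciferase reporter in which exon 7 inclusion puts luciferase in frame. Cells were plated 10-12 h before compound addition, then incubated 30-36 h at 37C. ONE-Glo luminescence was read; sodium butyrate at 4.5 mM final served as control.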
NPC1 prom act: activates the NPC1 promoter; Huh7 NPC1 promoter luciferase reporter, 24 h; Potency, µM (top dose mostly 9.22 µM), for the others: at the highest dose activation, hits mostly activators; actives 2.4% (n = 320,000); also: % of control where 0% means no effect; nearly all actives have a fitted effect of over 60% in size
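Quantitative HTS used a cell-based reporter: Huh7 cells stably bearing the NPC1 promoter upstream of luciferase were treated with compounds for 24 h, and promoter activation was read as luminescence.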
Starred values were filed as active, the others as inactive; u = inconclusive; x = no result given. Calls follow the shape of the dose curve; as a rule, active = well fitted curve in the direction sought with a large enough effect; inconclusive = small, poorly fitted or top-dose-only effect, or another doubt; inactive = no such curve, though single readings can be large; an effect the other way counts as inactive or inconclusive. Potency is read from the fitted curve at half-maximal effect.

SMILES	KinaseGlo FLuc	ELG1 genotoxic	Rab9 promoter act	FLuc counter	SMN2 splice up	NPC1 prom act
Cc1cc(C)cc(NC(=O)C(Cc2ccccc2)NS(=O)(=O)c2ccc3c(c2)CCC(=O)N3)c1 (stereo not drawn)	x	x	x	6%	-4%	x
COc1cc(OC)cc(C(=O)N2CCN(C(=O)c3cccnc3)CC2)c1	x	0%	-2%	1%	x	-2%
O=C(NNC(=O)c1cc2cc(Br)ccc2oc1=O)c1ccc(O)cc1	-1%	-1%	-2%	-17%	-4%	-4%
COc1cc(Cl)ccc1OCc1cc(C(=O)NCC(C)c2ccccc2)no1 (stereo not drawn)	x	-2%	2%	21µM*	x	-2%
CNC(=O)NC(=O)C(C)OC(=O)c1c2c(nc3ccccc13)/C(=C/c1cccs1)CC2 (stereo not drawn)	3%	-17%	-34%	6µM*	u	-32%
O=C(NCCc1csc2nc(-c3ccccc3F)nn12)C(=O)Nc1cc(F)ccc1F	x	x	x	3%	x	x
O=C(c1ccc(-c2cccc(C(F)(F)F)c2)o1)N1CCCC(C(F)(F)F)C1 (stereo not drawn)	x	u	1%	-15%	x	-3%
O=C(Nc1ccc(SC(F)F)cc1)C1=COCCO1	-7%	2.6µM*	1µM*	4.8µM*	11µM*	1.3µM*
C(=N\n1cnnc1)/c1ccc(OCc2cccc3ccccc23)cc1	7%	u	u	u	14µM*	u
CCSc1nnc(NC(=O)c2ccco2)s1	-9%	u	u	u	11µM*	25%
Clc1ccc(Cn2nnc(-c3ccccc3)n2)cc1	2%	14%	13%	u	29%	10%
COc1ccc(-n2ncc3c2CC(C)(C)CC3NC(=O)CCN2CCCCC2=O)cc1 (stereo not drawn)	x	-3%	4%	2%	x	2%
COc1ccc(C(=O)COC(=O)c2ccccc2NS(=O)(=O)c2ccc(O)c([N+](=O)[O-])c2)cc1	x	0%	0%	11µM*	x	-3%
CSc1cccc(NC(=O)/C=C/c2ccc(Cl)cc2)c1	-3%	0%	25%	3.4µM*	27%	u
COc1ccc(NC(=O)CCc2c(C)nn(-c3ccc(N4CCCC4)nn3)c2C)cc1Cl	x	x	x	21µM*	x	x
CCOC(=O)N1CCN(C(=O)c2cccc(S(=O)(=O)Nc3ccc(Br)cc3)c2)CC1	x	0%	-3%	7%	x	-3%
COc1ccc(N(CC(=O)N/N=C/c2ccc3c(c2)OCO3)S(=O)(=O)c2ccccc2)cc1	-1%	0%	0%	-6%	2%	-2%
COc1ccc(Nc2cc(C(=O)NCCCN(C)Cc3ccccc3)c3ccccc3n2)c(OC)c1	x	x	x	-17%	x	x
O=C(O)c1cc([N+](=O)[O-])ccc1N1CCCCC1	8%	0%	1%	-1%	-1%	-1%
COc1ccccc1NC(=O)CC1S/C(=N/N=C(\C)C2CCCCC2)NC1=O (stereo not drawn)	x	-7%	3%	1%	x	-5%
Clc1ccccc1OCc1nnc(-c2ccccc2)o1	1%	u	3.5µM*	11µM*	16µM*	2.5µM*
O=C(O)c1cccc(NC(=O)c2cn(-c3ccccc3)nc2-c2cc3ccccc3o2)c1	3%	9%	9%	4.3µM*	21%	3%
Cc1ccc(CSc2nc3cccnc3n2Cc2ccc(C(=O)NC3CCCCC3)cc2)cc1	x	x	x	0.34µM*	x	x
Cc1cc(N/N=C2/CCCc3ccccc32)nc2ccccc12	-2%	-5%	u	7.6µM*	-4%	29%
COc1ccc(C(=O)N2CCCCC2CCN2CCOCC2)cc1 (stereo not drawn)	x	x	x	-1%	5%	x
O=C(N/N=C/c1ccco1)c1cccc(NC(=O)c2cccc(Cl)c2)c1	x	-2%	18%	u	x	8%
Cc1nc(-c2ccc3c(c2)OCO3)cs1	-4%	6%	14%	15µM*	u	17%
Cc1ccc(OC(=O)CSc2nnc(-c3ccc4c(c3)OCO4)o2)cc1	x	x	x	5%	x	x
